The text below walks through data of PubChem BioAssay AID588382 (National Center for Advancing Translational Sciences (NCATS), 2011).

Hit rate of the full screen: of about 1,300 compounds, about 150 (12%) were called active. A call without a number means that no potency is given here. Another 30% or so got no clear call; they are omitted. The call rests on the fitted dose curve; in most records, active means well fitted cell-killing curve with a large enough effect; inconclusive means small, poorly fitted or top-dose-only effect, or effect the other way; inactive means flat fitted curve, though single readings scatter. Many of the other results were omitted from the sample, so actives are more common in it than they were.
Potency means the concentration at half of the fitted maximal effect.

This test can be described thus: qHTS of small molecules that selectively kill Giardia lamblia: Hit Validation in HepG2 cytotox.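 Further: compound exposure lasted overnight at 37 deg C; nearly all actives have a fitted effect of over 55% in size.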 Particulars: cell viability; Potency: HepG2 cytotoxicity; series mostly up to 38.3 µM. An excerpt: Giardia lamblia is a human pathogen afflicting impoverished nations, and the most common cause of outbreaks of diarrhea in the United States. Giardia has been classified by the CDC as a category B bioterrorism organism. The favored anti giardiasis drugs in the US are metronidazole or tinidazole, compounds that have undesirable side effects. Moreover, increasing resistance to drug regimes and recurrence are a concern. It is thus clear that alternative drug treatments are needed.
In a collaboration between the University of Maryland, College Park and the NIH Chemical Genomics Center, a bioluminescence Giardia viability assay based on the trophozoites' ATP content was developed. This assay is suitable for high throughput screening, and miniaturized the assay for compound screening in 1536-well plates. The goal of the project is to screen the Molecular Libraries Small Molecule Repository (MLSMR) for compounds that selectively kill Giardia trophozoites. This counterscreen looks at the toxicity of the compounds against the human HepG2 cell line.
NIH Chemical Genomics Center [NCGC]
NIH Molecular Libraries Probe Centers Network [MLPCN]
Assay Submitter (PI): Osnat Herzberg, University of Maryland, College Park, MD.
4 uL of HepG2 cells ae dispensed into white 1536-well plates. They are incubated overnight at 37 deg C and then 23 nL of compounds are transferred to the wells with a pintool. Plates are incubated overnight at 37 deg C. 2 uL of ATPLite is added and the plates are incubated for 15 min at room temperature before they are read on the ViewLux for luminiescence.
Turning to `[Hg+][c]1ccccc1`, the Potency is 1.85 µM (active). Then `CN(C)C(=O)Oc1ccc(Br)c2ccccc12`, with “inactive”.

As for `CCCCn1c(=O)c(C(=O)NCc2ccccc2OC)c(O)c2ccccc21`, the Potency result was “inactive”.

Consider `CCOc1ccc(-n2c(-c3cccs3)nc3ccccc3c2=O)cc1`, for which the Potency entry was “inactive”. Then `c1ccc2c(c1)[IH]c1ccccc1-2`, with 0.0927 µM (active); and `CCOC(=O)C1CCCN(c2ccc([N+](=O)[O-])c3nonc23)C1` (stereo not given), with “inactive”. The same measure for `O=[N+]([O-])c1ccc(-c2ccccc2)c([As](=O)(O)O)c1`: “inactive”; for `O=c1c2ccccc2nc(/C=C/c2ccc(O)cc2)n1-c1cccc(O)c1`: “inactive”. In the case of `COC1/C=C/C=C(\C)Cc2cc(O)c(Cl)c(c2)N(C)C(=O)CC(OC(=O)C(C)C)C2(C)OC2C(C)C2CC1(O)NC(=O)O2` (stereo not given), the Potency entry is “inactive”. The same measure for `Cc1nc2c(=O)n(C)c(=O)nc-2n(C)n1`: 0.656 µM (active); for `CC(C)(O)C1C2OC(=O)C1C1(O)CC3OC34C(=O)OC2C14C` (stereo not given): “inactive”. The same measure for `CN(c1ccccc1)c1ccc([N+](=O)[O-])c2nonc12`: “inactive”; for `O=[N+]([O-])c1ccc(O)c([N+](=O)[O-])c1`: “inactive”. The same measure for `COC(=O)c1nc(-c2ccc3c(n2)C(=O)C(N)=C(OC)C3=O)c(N)c(-c2ccc(OC)c(OC)c2O)c1C`: 1.04 µM (active); for `C[C@H]1C[C@@H](C)C(=O)[C@@H]([C@H](O)CC2CC(=O)NC(=O)C2)C1`: “inactive”.

In the case of `O=c1c2ccccc2nc(/C=C/c2ccc([N+](=O)[O-])o2)n1-c1ccc(O)cc1`, the Potency is 3.69 µM (active). Turning to `NN=C(N)N`, the Potency entry was “inactive”.

In the case of `Fc1ccc(C2NCCc3[nH]cnc32)cc1` (stereo not given), the Potency result was “inactive”.

In the case of `CC(C)c1ccc(N=Nc2c(O)[nH]c(=O)[nH]c2=O)cc1`, the Potency entry is “inactive”. On to `Cc1cc([N+](=O)[O-])c2ccccc2[n+]1[O-]`, for which the Potency is 1.17 µM (active). Consider `C[C@@H]1C[C@@H]([C@H](O)CC2CC(=O)NC(=O)C2)C(=O)[C@@H](C)C1`, for which the Potency entry was “inactive”. The same measure for `CNC(=O)Oc1cccc(-c2cn3cc(Cl)ccc3n2)c1`: 1.85 µM (active); for `CN1CCN(c2ccc([N+](=O)[O-])c3cccnc23)CC1`: “inactive”. Take `C=CC1CN2CCC1CC2[C@@H](OC(=O)c1ccc(OC)cc1)c1ccnc2ccccc12` (stereo not given in full): the Potency result is “inactive”. As to `Cc1nc2ccccc2c(=O)n1-c1cc([N+](=O)[O-])cc([N+](=O)[O-])c1`, the Potency entry was “inactive”. Turning to `Cc1ccc(C(c2nnnn2Cc2ccccc2)N2CC=C(c3ccc(F)cc3)CC2)cc1` (stereo not given), the Potency entry is “inactive”. Then `COC(COC(N)=O)C1=C(N2CC2)C(=O)C(C)=C(N2CC2)C1=O` (stereo not given), with 0.185 µM (active); and `C[N+]12CCC(CC1)C(=C(c1ccccc1)c1ccccc1)C2`, with “inactive”.

Take `c1ccc2c(c1)[I+]c1ccccc1-2`: the Potency is 0.0826 µM (active). Then `CC1CC(C)CC(C)C(O)C(C#N)=CC=CCC(C2CCCC2C(=O)O)OC(=O)CC(O)C(C)C1` (stereo not given), with 2.33 µM (active). As for `CCn1nc(/C=C/c2ccccc2)nc2c(=O)n(C)c(=O)nc1-2`, the Potency is 6.56 µM (active). As for `CC1CN(c2ccc([N+](=O)[O-])c3cccnc23)CC(C)N1` (stereo not given), the Potency result is “inactive”.

`NC(=O)c1cc(N2CC2)c([N+](=O)[O-])cc1[N+](=O)[O-]`: the Potency result is “inactive”. Then `CC1=C(N2CC2)C(=O)C(CO)=C(N2CC2)C1=O`, with 0.0656 µM (active); and `O=[N+]([O-])c1cc([As](=O)(O)O)ccc1O`, with “inactive”.
